Assay results taken from the supplement of paper PMC8728848.
Only a selection was taken, and the strongest signals are over-represented in it overall.

Experiments:
Assay in all cases: glycan array binding signal (z-score within array); higher = stronger binding
Settings in all cases: glycan notation: IUPAC condensed, linker removed
Fuc(a1-2)Gal(b1-4)GlcNAc = target: Fuc(a1-2)Gal(b1-4)GlcNAc
Procedure, shortened: (§1)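 The binding signal is a Z-score computed within each array. Data were drawn from 3228 arrays in the Consortium for Functional Glycomics database, restricted to those with a known protein sequence. Scores were averaged over arrays of the same protein sequence at different concentrations or buffers, and over linkers, and negative values can be taken as non-binding.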

[1] = target: Fuc(a1-2)Gal6S(b1-4)GlcNAc
Procedure, shortened: as §1

[2] = target: Fuc(a1-3)[Gal3S(b1-4)]Glc
Procedure, shortened: as §1

Gal(a1-3)Gal(b1-3)Glc = target: Gal(a1-3)Gal(b1-3)Glc
Procedure, shortened: as §1

Gal(a1-4)GlcNAc = target: Gal(a1-4)GlcNAc
Procedure, shortened: as §1

Gal(a1-6)Glc = target: Gal(a1-6)Glc
Procedure, shortened: as §1

Gal(b1-3)Gal = target: Gal(b1-3)Gal
Procedure, shortened: as §1

[3] = target: Gal(b1-3)GalNAc(b1-3)Gal(b1-4)GlcNAc
Procedure, shortened: as §1

[4] = target: Gal(b1-4)GlcNAc(b1-2)Man(a1-3)[Gal(b1-4)GlcNAc(b1-2)Man(a1-6)]Man(b1-4)GlcNAc(b1-4)GlcNAc
Procedure, shortened: as §1

Gal3S(b1-4)Glc6S = target: Gal3S(b1-4)Glc6S
Procedure, shortened: as §1

Gal3S(b1-4)GlcNAc = target: Gal3S(b1-4)GlcNAc
Procedure, shortened: as §1

Gal3S(b1-4)GlcNAc6S = target: Gal3S(b1-4)GlcNAc6S
Procedure, shortened: as §1

Gal3S6S(b1-4)GlcNAc6S = target: Gal3S6S(b1-4)GlcNAc6S
Procedure, shortened: as §1

Gal6S(b1-4)Glc6S = target: Gal6S(b1-4)Glc6S
Procedure, shortened: as §1

[5] = target: GalNAc(b1-3)Gal(a1-4)Gal(b1-4)GlcNAc
Procedure, shortened: as §1

Glc(b1-4)Glc = target: Glc(b1-4)Glc
Procedure, shortened: as §1

[6] = target: GlcNAc(b1-4)GlcNAc(b1-4)GlcNAc(b1-4)GlcNAc(b1-4)GlcNAc(b1-4)GlcNAc
Procedure, shortened: as §1

[7] = target: Man(a1-3)[Man(a1-6)]Man(b1-4)GlcNAc(b1-4)GlcNAc
Procedure, shortened: as §1

Man(b1-4)GlcNAc = target: Man(b1-4)GlcNAc
Procedure, shortened: as §1

[8] = target: Neu5Ac(a2-3)Gal(b1-3)GalNAc
Procedure, shortened: as §1

[9] = target: Neu5Ac(a2-3)Gal(b1-4)GlcNAc(b1-3)Gal(b1-4)GlcNAc
Procedure, shortened: as §1

[10] = target: Neu5Ac(a2-3)Gal(b1-4)GlcNAc(b1-6)[Gal(b1-3)]GalNAc
Procedure, shortened: as §1

[11] = target: Neu5Ac(a2-3)Gal(b1-4)GlcNAc6S
Procedure, shortened: as §1

[12] = target: Neu5Ac(a2-3)Gal(b1-4)[Fuc(a1-3)]GlcNAc(b1-3)Gal
Procedure, shortened: as §1

[13] = target: Neu5Ac(a2-8)Neu5Ac(a2-3)Gal(b1-4)Glc
Procedure, shortened: as §1

[14] = target: Neu5Ac(a2-8)Neu5Ac(a2-3)[GalNAc(b1-4)]Gal(b1-4)Glc
Procedure, shortened: as §1

[15] = target: Neu5Gc(a2-3)Gal(b1-3)GlcNAc
Procedure, shortened: as §1

[16] = target: Fuc(a1-2)Gal(b1-4)GlcNAc(b1-3)Gal(b1-4)GlcNAc(b1-3)Gal(b1-4)GlcNAc
Procedure, shortened: as §1

Fuc(a1-2)[Gal(a1-3)]Gal = target: Fuc(a1-2)[Gal(a1-3)]Gal
Procedure, shortened: as §1

Gal(a1-3)Gal(b1-4)GlcNAc = target: Gal(a1-3)Gal(b1-4)GlcNAc
Procedure, shortened: as §1

[17] = target: Gal(a1-3)[Gal(a1-4)]Gal(b1-4)GlcNAc
Procedure, shortened: as §1

[18] = target: Gal(b1-4)GlcNAc(b1-6)GalNAc
Procedure, shortened: as §1

Gal3S(b1-4)Glc = target: Gal3S(b1-4)Glc
Procedure, shortened: as §1

Gal4S(b1-4)GlcNAc = target: Gal4S(b1-4)GlcNAc
Procedure, shortened: as §1

Gal6S(b1-4)Glc = target: Gal6S(b1-4)Glc
Procedure, shortened: as §1

[19] = target: GlcNAc(b1-3)[GlcNAc(b1-6)]GlcNAc(b1-4)GlcNAc
Procedure, shortened: as §1

[20] = target: Man(a1-2)Man(a1-2)Man(a1-6)[Man(a1-3)]Man
Procedure, shortened: as §1

[21] = target: Neu5Ac(a2-3)Gal(b1-4)GlcNAc(b1-3)Gal(b1-4)GlcNAc(b1-3)Gal(b1-4)GlcNAc
Procedure, shortened: as §1

[22] = target: Neu5Ac(a2-3)Gal(b1-4)[Fuc(a1-3)]GlcNAc
Procedure, shortened: as §1

[23] = target: Gal(b1-3)GalNAc(b1-4)[Neu5Ac(a2-3)]Gal(b1-4)Glc
Procedure, shortened: as §1

[24] = target: Gal(b1-3)[Fuc(a1-4)]GlcNAc
Procedure, shortened: as §1

[25] = target: Gal(b1-3)[GlcNAc(b1-6)]GalNAc
Procedure, shortened: as §1

[26] = target: Gal(b1-4)GlcNAc(b1-3)Gal(b1-4)GlcNAc(b1-3)Gal(b1-4)GlcNAc
Procedure, shortened: as §1

[27] = target: Gal(b1-4)GlcNAc(b1-6)[Gal(b1-3)]GalNAc
Procedure, shortened: as §1

Gal3S6S(b1-4)GlcNAc = target: Gal3S6S(b1-4)GlcNAc
Procedure, shortened: as §1

[28] = target: GlcNAc(b1-6)Gal(b1-4)GlcNAc
Procedure, shortened: as §1

[29] = target: Man(a1-2)Man(a1-2)Man(a1-3)Man
Procedure, shortened: as §1

[30] = target: Neu5Ac(a2-3)Gal(b1-3)GlcNAc6S
Procedure, shortened: as §1

[31] = target: Neu5Ac(a2-3)Gal(b1-4)GlcNAc
Procedure, shortened: as §1

[32] = target: Neu5Ac(a2-3)Gal(b1-4)[Fuc(a1-3)]GlcNAc(b1-3)Gal(b1-4)GlcNAc
Procedure, shortened: as §1

[33] = target: Neu5Ac(a2-3)[GalNAc(b1-4)]Gal(b1-4)Glc
Procedure, shortened: as §1

[34] = target: Neu5Ac(a2-3)[Neu5Ac(a2-6)]GalNAc
Procedure, shortened: as §1

Neu5Ac(a2-8)Neu5Ac = target: Neu5Ac(a2-8)Neu5Ac
Procedure, shortened: as §1

[35] = target: Neu5Ac(a2-3)Gal(b1-4)GlcNAc(b1-2)Man(a1-3)[Neu5Ac(a2-6)Gal(b1-4)GlcNAc(b1-2)Man(a1-6)]Man(b1-4)GlcNAc(b1-4)GlcNAc
Procedure, shortened: as §1

[36] = target: Neu5Ac(a2-3)Gal(b1-4)[Fuc(a1-3)]GlcNAc(b1-3)Gal(b1-4)[Fuc(a1-3)]GlcNAc(b1-3)Gal(b1-4)[Fuc(a1-3)]GlcNAc
Procedure, shortened: as §1

Neu5Ac(a2-6)Gal(b1-4)Glc = target: Neu5Ac(a2-6)Gal(b1-4)Glc
Procedure, shortened: as §1

[37] = target: Neu5Ac(a2-6)Gal(b1-4)GlcNAc(b1-3)Gal(b1-4)GlcNAc(b1-3)Gal(b1-4)GlcNAc
Procedure, shortened: as §1

[38] = target: Neu5Ac(a2-6)Gal(b1-4)GlcNAc(b1-3)GalNAc
Procedure, shortened: as §1

[39] = target: Neu5Ac(a2-6)GalNAc(b1-4)GlcNAc
Procedure, shortened: as §1

B1: FBG4 (Homo sapiens), Q96EF6 (protein)
chain: MGARLSRRRLPADPSLALDALPPELLVQVLSHVPPRSLVTRCRPVCRAWRDIVDGPTVWLLQLARDRSAEGRALYAVAQRCLPSNEDKEEFPLCALARYCLRAPFGRNLIFNSCGEQGFRGWEVEHGGNGWAIEKNLTPVPGAPSQTCFVTSFEWCSKRQLVDLVMEGVWQELLDSAQIEICVADWWGARENCGCVYQLRVRLLDVYEKEVVKFSASPDPVLQWTERGCRQVSHVFTNFGKGIRYVSFEQYGRDVSSWVGHYGALVTHSSVRVRIRLS
glycan array binding signal (z-score) (Fuc(a1-2)Gal(b1-4)GlcNAc): -0.263 | glycan array binding signal (z-score) [1]: -0.475 | glycan array binding signal (z-score) [2]: -0.408 | glycan array binding signal (z-score) (Gal(a1-3)Gal(b1-3)Glc): -0.259 | glycan array binding signal (z-score) (Gal(a1-4)GlcNAc): -0.495 | glycan array binding signal (z-score) (Gal(a1-6)Glc): 1.59 | glycan array binding signal (z-score) (Gal(b1-3)Gal): -0.536 | glycan array binding signal (z-score) [3]: -0.307 | glycan array binding signal (z-score) [4]: 0.176 | glycan array binding signal (z-score) (Gal3S(b1-4)Glc6S): 2.36 | glycan array binding signal (z-score) (Gal3S(b1-4)GlcNAc): 0.201 | glycan array binding signal (z-score) (Gal3S(b1-4)GlcNAc6S): 2.01 | glycan array binding signal (z-score) (Gal3S6S(b1-4)GlcNAc6S): 6.42 | glycan array binding signal (z-score) (Gal6S(b1-4)Glc6S): 3.24 | glycan array binding signal (z-score) [5]: -0.171 | glycan array binding signal (z-score) (Glc(b1-4)Glc): 0.332 | glycan array binding signal (z-score) [6]: 1.31 | glycan array binding signal (z-score) [7]: 0.275 | glycan array binding signal (z-score) (Man(b1-4)GlcNAc): -0.448 | glycan array binding signal (z-score) [8]: -0.559 | glycan array binding signal (z-score) [9]: -0.49 | glycan array binding signal (z-score) [10]: -0.301 | glycan array binding signal (z-score) [11]: 0.103 | glycan array binding signal (z-score) [12]: -0.522 | glycan array binding signal (z-score) [13]: -0.41 | glycan array binding signal (z-score) [14]: -0.266 | glycan array binding signal (z-score) [15]: -0.432

B2: RegIIIalpha (Mus musculus), O09037 (protein)
chain: MLPHLVLNSISWMLLSCLLFVFQVQGEDFQKEVPSPRTSCPMGYKAYRSHCYALVMTPKSWFQADLVCQKRPSGHLVSILSGGEASFVSSLVNGRVDNYQDIWIGLHDPTMGQQPNGGGWEWSNSDVLNYLNWDGDPSSTVNRGHCGSLTASSGFLKWGDYYCDGTLPFVCKFKQ
glycan array binding signal (z-score) (Fuc(a1-2)Gal(b1-4)GlcNAc): -0.094 | glycan array binding signal (z-score) [16]: 0.048 | glycan array binding signal (z-score) (Fuc(a1-2)[Gal(a1-3)]Gal): -0.098 | glycan array binding signal (z-score) (Gal(a1-3)Gal(b1-4)GlcNAc): -0.089 | glycan array binding signal (z-score) [17]: 0.002 | glycan array binding signal (z-score) [18]: -0.096 | glycan array binding signal (z-score) (Gal3S(b1-4)Glc): -0.096 | glycan array binding signal (z-score) (Gal4S(b1-4)GlcNAc): 0.116 | glycan array binding signal (z-score) (Gal6S(b1-4)Glc): -0.072 | glycan array binding signal (z-score) [19]: -0.081 | glycan array binding signal (z-score) [20]: -0.092 | glycan array binding signal (z-score) [21]: 0.002 | glycan array binding signal (z-score) [22]: -0.054

B3: TREM-2 (Mus musculus), Q99NH8 (protein)
chain: MGPLHQFLLLLITALSQALNTTVLQGMAGQSLRVSCTYDALKHWGRRKAWCRQLGEEGPCQRVVSTHGVWLLAFLKKRNGSTVIADDTLAGTVTITLKNLQAGDAGLYQCQSLRGREAEVLQKVLVEVLEDPLDDQDAGDLWVPEESSSFEGAQVEHSTSRNQETSFPPTSILLLLACVLLSKFLAASILWAVARGRQKPGTPVVRGLDCGQDAGHQLQILTGPGGT
glycan array binding signal (z-score) (Fuc(a1-2)Gal(b1-4)GlcNAc): -0.407 | glycan array binding signal (z-score) [23]: -0.342 | glycan array binding signal (z-score) [24]: -0.368 | glycan array binding signal (z-score) [25]: -0.349 | glycan array binding signal (z-score) [26]: -0.287 | glycan array binding signal (z-score) [27]: -0.354 | glycan array binding signal (z-score) (Gal3S(b1-4)Glc6S): 4.24 | glycan array binding signal (z-score) (Gal3S(b1-4)GlcNAc6S): 4.02 | glycan array binding signal (z-score) (Gal3S6S(b1-4)GlcNAc): 4.4 | glycan array binding signal (z-score) (Gal3S6S(b1-4)GlcNAc6S): 4.74 | glycan array binding signal (z-score) (Gal6S(b1-4)Glc6S): 3.17 | glycan array binding signal (z-score) [28]: -0.382 | glycan array binding signal (z-score) [29]: -0.305 | glycan array binding signal (z-score) [30]: -0.078 | glycan array binding signal (z-score) [31]: -0.391 | glycan array binding signal (z-score) [32]: -0.043 | glycan array binding signal (z-score) [33]: -0.373 | glycan array binding signal (z-score) [34]: 0.289 | glycan array binding signal (z-score) (Neu5Ac(a2-8)Neu5Ac): -0.304

B4: Mincle (Homo sapiens), Q9ULY5 (protein)
chain: MNSSKSSETQCTERGCFSSQMFLWTVAGIPILFLSACFITRCVVTFRIFQTCDEKKFQLPENFTELSCYNYGSGSVKNCCPLNWEYFQSSCYFFSTDTISWALSLKNCSAMGAHLVVINSQEEQEFLSYKKPKMREFFIGLSDQVVEGQWQWVDGTPLTKSLSFWDVGEPNNIATLEDCATMRDSSNPRQNWNDVTCFLNYFRICEMVGINPLNKGKSL
glycan array binding signal (z-score) [35]: 2.53 | glycan array binding signal (z-score) [36]: -0.324 | glycan array binding signal (z-score) (Neu5Ac(a2-6)Gal(b1-4)Glc): -0.181 | glycan array binding signal (z-score) [37]: -0.394 | glycan array binding signal (z-score) [38]: 0.372 | glycan array binding signal (z-score) [39]: -0.184
